Assay results reported in the supplement of paper PMC9135407.
“And” between values parts separate entries of the source, which are not always exact repeats. Equal entries are not always repeated. Structures can show the parent of a compound that is named as a salt. The whole screen tested about 5,800 compounds, of which about 620 (11%) showed activity. What follows is part of a selection rich in actives, with near analogues and random picks from the rest. A number with no mark means an inactive call.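 How the source made its calls: active = score above a cut-off or among the top three wells of a plate; in these data no inactive exceeds 0.85.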

Tested on: primary human hepatic stellate cells (donor 1)
Assay: scaled lipid accumulation score (0 = DMSO-like, 1 = nortriptyline-like); higher = stronger HSC inactivation (lipid re-accumulation), active = hit call of the paper
Conditions: 48 h
Method: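 Primary lipid accumulation screen in primary human hepatic stellate cell myofibroblasts (donor 1, passage 8) in 384-well plates. 100 nL of library compound was pin-transferred into 30 µL medium in duplicate, and cells were treated for 48 h. The 'Scaled' score combines distance from plate baseline, toxicity and reproducibility penalties, and is normalised to nortriptyline (positive) and DMSO (negative) controls on each plate. A hit is defined as scaled >0.85 or among the top 3 wells per plate.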

[1] = library stock concentration: 1 mM
[2] = library stock concentration: 10 mM
[3] = library stock concentration: 80 uM
[4] = library stock concentration: 400 uM
[5] = library stock concentration: 2 mM
[6] = library stock concentration: 3.33 mM
[7] = library stock concentration: 6.4 mM

CC(C)CCCCCCC/C=C/C(=O)O [trans-.DELTA.2-11-methyl-Dodecenoic Acid]
scaled lipid accumulation score [1]: ≤ 0

CC(C)=CCC/C(C)=C/CC/C(C)=C/CSCC(=O)O [Farnesylthioacetic acid]
scaled lipid accumulation score [1]: ≤ -0.021

CC(C)=CCC/C(C)=C/CC/C(C)=C/CSCC(=O)O [S-Farnesyl Thioacetic Acid]
scaled lipid accumulation score [1]: 0.018

CCCCCCCCCC(=O)NC(CN1CCOCC1)C(O)c1ccccc1 (configuration not stated) [PDMP (hydrochloride)]
scaled lipid accumulation score [1]: ≤ 0

C1CCN2C[C@@H]3C[C@@H](CN4CCCC[C@@H]34)[C@H]2C1 [Sparteine sulfate]
scaled lipid accumulation score (library stock concentration: 6 mM): ≤ -0.001
scaled lipid accumulation score [2]: 0.072

C1CCN2C[C@@H]3C[C@@H](CN4CCCC[C@@H]34)[C@H]2C1 [Sparteine (-)]
scaled lipid accumulation score: ≤ 0

CCCCC[C@H](O)/C=C/[C@H]1[C@H](O)CC(=O)[C@@H]1C/C=C\CCCC(=O)O [Prostaglandin E2]
scaled lipid accumulation score [1]: ≤ 0
scaled lipid accumulation score [2]: ≤ -0.001

CCCCC[C@H](O)/C=C/[C@H]1[C@H](O)CC(=O)[C@@H]1C/C=C\CCCC(=O)O [Dinoprostone]
scaled lipid accumulation score (library stock concentration: 5.7 mM): ≤ -0.006

CCCCC[C@H](O)/C=C/[C@H]1[C@H](O)CC(=O)[C@@H]1C/C=C\CCCC(=O)O [Prostaglandin  E2]
scaled lipid accumulation score [1]: ≤ -0.021

Cc1ccc2c(c1)C(=O)C1(O)CCN(c3ccccc3)C1=N2 (single isomer, unassigned; (-)) [(-)-Blebbistatin]
scaled lipid accumulation score [3]: ≤ -0.001
scaled lipid accumulation score [4]: ≤ -0.001
scaled lipid accumulation score [1]: ≤ 0
scaled lipid accumulation score [5]: ≤ -0.001
scaled lipid accumulation score [6]: ≤ -0.009
scaled lipid accumulation score [2]: 0.264

CCCCC/C=C\C/C=C\CC/C=C\CCCC(=O)OC [Pinolenic Acid methyl ester]
scaled lipid accumulation score [1]: ≤ 0

CC(C)(C)c1cnc(CSc2cnc(NC(=O)C3CCNCC3)s2)o1
scaled lipid accumulation score [3]: 0.373
scaled lipid accumulation score [4]: 0.262 and 0.17
scaled lipid accumulation score [5]: 0.414 and 0.498
scaled lipid accumulation score [6]: 0.468
scaled lipid accumulation score [2]: 0.32 and 0.42 and 0.56

CN([C@@H](Cc1ccc(OS(=O)(=O)c2cccc3cnccc23)cc1)C(=O)N1CCN(c2ccccc2)CC1)S(=O)(=O)c1cccc2cnccc12
scaled lipid accumulation score [3]: ≤ 0
scaled lipid accumulation score [4]: ≤ 0
scaled lipid accumulation score [5]: ≤ 0
scaled lipid accumulation score [2]: 0.021

COC(=O)C1=CO[C@@H](C)[C@H]2CN3CCc4c([nH]c5ccccc45)[C@@H]3C[C@H]12 [Ajmalicine hydrochloride]
scaled lipid accumulation score: 0.17

CCCCc1nn(-c2ccccc2C(F)(F)F)c(=O)n1Cc1ccc(-c2ccccc2S(=O)(=O)NC(=O)c2sccc2C)cc1
scaled lipid accumulation score [2]: ≤ -0.001

c1ccc2c(-c3cnn4cc(-c5ccc(N6CCNCC6)cc5)cnc34)ccnc2c1
scaled lipid accumulation score [3]: 0.107
scaled lipid accumulation score [4]: ≤ -0.009
scaled lipid accumulation score [5]: 0.656
scaled lipid accumulation score [2]: 0.103

CCCCCC(=O)CC[C@@H]1[C@@H](C/C=C\CCCC(=O)O)[C@@H](O)C[C@H]1O [13,14-dihydro-15-keto Prostaglandin F2.alpha.]
scaled lipid accumulation score [1]: ≤ 0

NC(=O)c1cccc(-c2cc(Nc3ccc(OC(F)(F)F)cc3)ncn2)c1
scaled lipid accumulation score [3]: ≤ 0
scaled lipid accumulation score [4]: ≤ 0
scaled lipid accumulation score [5]: 0.03
scaled lipid accumulation score [6]: ≤ 0
scaled lipid accumulation score [2]: ≤ 0 and 0.198

CCCCCCCCCCCCC(O)C(=O)O (configuration not stated) [2-Hydroxymyristic acid]
scaled lipid accumulation score [1]: 0.03

CCCCCCCCCCCCC(O)C(=O)O (configuration not stated) [2-Hydroxymyristic Acid]
scaled lipid accumulation score [1]: ≤ 0

CC1=CC(=O)c2ccccc2C1=O [Menadione] [listing 1 of 2 here]
scaled lipid accumulation score: 0.873 (active)

COC1=C(OC)C(=O)c2ccccc2C1=O [2,3-Dimethoxy-1,4-naphthoquinone]
scaled lipid accumulation score [2]: 0.634

CC1=CC(=O)c2ccccc2C1=O [Menadione] [listing 2 of 2 here]
scaled lipid accumulation score [6]: ≤ 0
scaled lipid accumulation score [2]: 0.707 and ≤ 0
scaled lipid accumulation score (library stock concentration: 11.6 mM): 0.594

O=C1NC(=O)/C(=C/c2ccc3nccnc3c2)S1
scaled lipid accumulation score [3]: ≤ -0.016
scaled lipid accumulation score [4]: ≤ -0.016
scaled lipid accumulation score [5]: ≤ -0.016
scaled lipid accumulation score [2]: ≤ -0.016

COc1cc(CNC(=O)CCCC/C=C/C(C)C)ccc1O [(E)-Capsaicin]
scaled lipid accumulation score [2]: ≤ 0

COc1cc(CNC(=O)CCCC/C=C/C(C)C)ccc1O [E-capsaicin]
scaled lipid accumulation score [2]: ≤ 0

COc1cc(CNC(=O)CCCC/C=C/C(C)C)ccc1O [Capsaicin]
scaled lipid accumulation score: ≤ 0
scaled lipid accumulation score [1]: ≤ 0
scaled lipid accumulation score [2]: ≤ 0

COc1cc(CNC(=O)CCCC/C=C/C(C)C)ccc1O [E-Capsaicin]
scaled lipid accumulation score (library stock concentration: 16.4 mM): 0.112

COc1c(C)c2c(c(O)c1C/C=C(\C)CCC(=O)OCCN1CCOCC1)C(=O)OC2 [Mycophenolate Mofetil]
scaled lipid accumulation score [6]: ≤ 0
scaled lipid accumulation score [2]: ≤ 0

CC(C)c1cccc(C(C)C)c1N1C(=O)c2ccc(O)cc2C1=O
scaled lipid accumulation score [2]: 0.259

CN(C)CC(C)(C)CNc1nn2c(-c3ccccc3)nnc2cc1C1CCC1
scaled lipid accumulation score [4]: ≤ -0.005
scaled lipid accumulation score [5]: ≤ -0.005
scaled lipid accumulation score [2]: 0.159

Cc1cc2c(cc1Cl)N(C(=O)Nc1ccnc3ccccc13)CC2
scaled lipid accumulation score [2]: 1.08 (active)

Cc1cc2c(cc1Cl)N(C(=O)Nc1ccc(Oc3cccnc3C)nc1)CC2
scaled lipid accumulation score [2]: 0.832

Cn1ccc2cc3c(cc21)CCN3C(=O)Nc1cccnc1
scaled lipid accumulation score [2]: ≤ 0 and ≤ -0.006

CC(=Nc1ccccc1N)c1c(C)cc(=O)n(O)c1O
scaled lipid accumulation score [2]: ≤ 0

CCCCCCCCCCCCCCCCOC[C@H](COP(=O)([O-])OCC[N+](C)(C)C)OC(=O)CCC [Butanoyl PAF]
scaled lipid accumulation score [1]: ≤ 0

CO[C@H]1C[C@@H]2CC[C@@H](C)[C@@](O)(O2)C(=O)C(=O)N2CCCC[C@H]2C(=O)O[C@H]([C@H](C)C[C@@H]2CC[C@H](n3cnnn3)[C@H](OC)C2)CC(=O)[C@H](C)/C=C(\C)[C@@H](O)[C@@H](OC)C(=O)[C@H](C)C[C@H](C)/C=C/C=C/C=C/1C [Zotarolimus(ABT-578)]
scaled lipid accumulation score [6]: 0.109
scaled lipid accumulation score [2]: ≤ 0

OC[C@H]1NC[C@@H](O)[C@@H](O)[C@@H]1O [1-Deoxymannojirimycin hydrochloride]
scaled lipid accumulation score [2]: ≤ -0.006
scaled lipid accumulation score (library stock concentration: 25.1 mM): ≤ -0.012

CCCCC(C)(C)[C@H](O)/C=C/[C@H]1C=CC(=O)[C@@H]1C/C=C\CCCC(=O)O [16,16-dimethyl Prostaglandin A2]
scaled lipid accumulation score [1]: ≤ 0

C#C[C@]1(O)CC[C@H]2[C@@H]3CCC4=CC(=O)CC[C@@H]4[C@H]3CC[C@@]21CC
scaled lipid accumulation score [2]: 0.195

C#C[C@]1(O)CC[C@H]2[C@@H]3CCC4=CC(=O)CC[C@@H]4[C@H]3CC[C@@]21CC [Levonorgestrel]
scaled lipid accumulation score [1]: ≤ 0
scaled lipid accumulation score [6]: ≤ 0
scaled lipid accumulation score [7]: 0.107
scaled lipid accumulation score [2]: 0.727

C#C[C@]1(O)CCC2C3CCC4=CC(=O)CC[C@@H]4C3CC[C@@]21CC (some centres not stated) [Norgestrel]
scaled lipid accumulation score [7]: 1.05 (active)

C#C[C@]1(O)CC[C@H]2[C@@H]3CCC4=CC(=O)CC[C@@H]4[C@H]3CC[C@@]21CC [Norgestrel-(-)-D]
scaled lipid accumulation score: ≤ 0

C#CC1(O)CC[C@H]2[C@@H]3CCC4=CC(=O)CC[C@@H]4[C@H]3CC[C@@]21CC (some centres not stated) [Norgestrel]
scaled lipid accumulation score [1]: 0.037
scaled lipid accumulation score [2]: 0.03

Nc1nc2c(nc(O)n2[C@@H]2O[C@H](CO)[C@@H](O)[C@H]2O)c(=O)[nH]1 [8-hydroxy Guanosine]
scaled lipid accumulation score [1]: ≤ 0

CCCCC[C@H](O)/C=C/[C@@H]1[C@H]2C/C(=C\CCCC(=O)O)C[C@H]2C[C@H]1O [5-cis Carbaprostacyclin]
scaled lipid accumulation score [1]: ≤ 0

O=C1OC[C@H](Cc2cccc(O)c2)[C@H]1Cc1cccc(O)c1
scaled lipid accumulation score [1]: ≤ 0

O=C(Nc1cccc(Nc2nccc(Nc3cccc(C(F)(F)F)c3)n2)c1)C1CC1 [Aurora Kinase Inhibitor III]
scaled lipid accumulation score [6]: 0.0325

COc1cc(OC)cc(-c2cc3cnc(N)nc3nc2NC(=O)NC(C)(C)C)c1
scaled lipid accumulation score [2]: ≤ 0

CCN(CC)CCNC(=O)COc1ccc(OC)cc1 [Mefexamide]
scaled lipid accumulation score (library stock concentration: 6.3 mM): 0.018
scaled lipid accumulation score [2]: ≤ 0

CCN(CC)CCCCNc1ncc2c(n1)N(C)C(=O)N(c1c(Cl)c(OC)cc(OC)c1Cl)C2
scaled lipid accumulation score [3]: ≤ -0.008
scaled lipid accumulation score [4]: ≤ -0.008
scaled lipid accumulation score [5]: ≤ -0.001
scaled lipid accumulation score [2]: 0.416

CCN(CC)CCNC(=O)COc1ccc(OC)cc1 [Mefexamide hydrochloride]
scaled lipid accumulation score: ≤ 0

CCN(CC)CCCCNc1ncc2cc(-c3cc(OC)cc(OC)c3)c(NC(=O)NC(C)(C)C)nc2n1 [listing 1 of 3 here]
scaled lipid accumulation score [6]: 1.34 (active)
scaled lipid accumulation score [2]: 1.01 (active)

CCN(CC)CCCCNc1ncc2cc(-c3cc(OC)cc(OC)c3)c(NC(=O)NC(C)(C)C)nc2n1 [listing 2 of 3 here]
scaled lipid accumulation score [3]: ≤ 0
scaled lipid accumulation score [4]: ≤ 0

CCN(CC)CCCCNc1ncc2cc(-c3cc(OC)cc(OC)c3)c(NC(=O)NC(C)(C)C)nc2n1 [listing 3 of 3 here]
scaled lipid accumulation score [5]: 1.12 (active)
scaled lipid accumulation score [2]: 1.22 (active)

CCCCCCCCCCCCCC=CC(O)C(CO)NC(=O)CCCCCCCCCCCCCCCCCCCCCCC (configuration not stated) [Lignoceric Ceramide]
scaled lipid accumulation score [1]: ≤ 0

Nc1nc2ccc(Cl)cc2n2c(-c3ccccc3)nnc12
scaled lipid accumulation score [2]: 0.049

CCCCC#Cc1nc(NC)c2ncn([C@@H]3O[C@H](CO)[C@@H](O)[C@H]3O)c2n1
scaled lipid accumulation score [2]: ≤ 0 and ≤ -0.006
